Assay [1] is described as follows: Confirmatory qHTS for small molecule stabilizers of the endoplasmic reticulum resident proteome: Secreted ER Calcium Modulated Protein (SERCaMP) assay (AID 1508628; active means well fitted curve in the direction sought with a large enough effect; an effect the other way counts as inactive or inconclusive; further: series mostly up to about 76 µM; nearly all actives have a fitted effect of over 40% in size). Summed up: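 Reporter secretion upon ER calcium depletion (100 nM thapsigargin, 4 h, 37C) is measured as medium luminescence with coelenterazine, after 16 h compound pretreatment of SH-SY5Y-GLuc-SERCaMP cells; primary at three concentrations up to 38.3 uM, follow-up at 11 (up to 76.6 uM).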

The target of assay [2] is Cytochrome P450 2D6 (Homo sapiens) (UniProt P10635). Put plainly: Cytochrome P450 family 2 subfamily D member 6 (CYP2D6) small molecule antagonists: luciferase biochemical (cell-free) qHTS assay (AID 1645840). Further: nearly all actives have a fitted effect of over 55% in size. Further: potency means the concentration at half of the fitted maximal effect. Summed up:
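P450-Glo CYP2D6 system: proluciferin substrate converted by enzyme to luciferin, read by luminescence proportional to activity. Enzyme-substrate mix with compound 10 min at room temperature, then NADPH regeneration 1 h before detection reagent.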

Assay [3] deals with Cytochrome P450 2C9 (Homo sapiens) (UniProt P11712). Put plainly: Cytochrome P450 family 2 subfamily C member 9 (CYP2C9) small molecule antagonists: luciferase biochemical (cell-free) qHTS assay (AID 1645842). Further: nearly all actives have a fitted effect of over 55% in size. Further: potency means the concentration at half of the fitted maximal effect. An outline of the steps:
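P450-Glo CYP2C9 system: proluciferin substrate with enzyme in mix containing 0.4% BSA, 10 min at room temperature, then NADPH regeneration solution added and incubated 1 h at 37C. Detection reagent stopped reaction; luminescence read after 20 min as RLU.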

A short description of assay [4]: Primary qHTS for small molecule stabilizers of the endoplasmic reticulum resident proteome: Secreted ER Calcium Modulated Protein (SERCaMP) assay (AID 1508630; active means well fitted curve in the direction sought with a large enough effect; an effect the other way counts as inactive or inconclusive). An outline of the steps:
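The SH-SY5Y reporter protocol was run at 3 concentrations up to 38.3 uM (primary) or 11 concentrations (follow-up): 16 h compound, 100 nM thapsigargin for 4 h, then extracellular luciferase luminescence.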

A short description of assay [5]: A High-Content qHTS Against Drug Library for the Identification of Small Molecules that Inhibit DYT1 Early Onset Primary Dystonia-Associated Cell Pathology (AID 1645839; calls by dose curve; further: potency means the concentration at half of the fitted maximal effect). An outline of the steps:
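Induced EGFP-delE TorsinA cells are imaged after 48 h of compound treatment. Punctate fusion-protein distribution gives the %pathology value, while nuclei counts flag toxicity. Wild-type EGFP-hTOR1A cells define the normal pattern.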

A short description of assay [6]: Primary qHTS for inhibitors of nuclear receptor binding SET domain protein 2 (NSD2) in an isogenic RCH-ACV NSD2 p.E1099K mutant (9B) (AID 1645876; active means well fitted curve in the direction sought with a large enough effect; an effect the other way counts as inactive or inconclusive; further: nearly all actives have a fitted effect of over 70% in size; further: potency means the concentration at half of the fitted maximal effect).
A short description of assay [7]: Primary qHTS for inhibitors of nuclear receptor binding SET domain protein 2 (NSD2) in an RCH-ACV wild type WT cells (2C) (AID 1645877; active means well fitted curve in the direction sought with a large enough effect; an effect the other way counts as inactive or inconclusive; further: nearly all actives have a fitted effect of over 70% in size).

Records with an inconclusive call do not appear. Active and inactive are the calls of the source. Unless noted, the call rests on the fitted dose curve; in most records, active means well fitted curve in the direction sought with a large enough effect in the repeat runs; inconclusive means weak or mixed curves; inactive means no such curve, though single readings can be large; an effect the other way counts as inactive or inconclusive.

Sequence of Cytochrome P450 2D6 (Homo sapiens) (P10635 whole entry, looked up): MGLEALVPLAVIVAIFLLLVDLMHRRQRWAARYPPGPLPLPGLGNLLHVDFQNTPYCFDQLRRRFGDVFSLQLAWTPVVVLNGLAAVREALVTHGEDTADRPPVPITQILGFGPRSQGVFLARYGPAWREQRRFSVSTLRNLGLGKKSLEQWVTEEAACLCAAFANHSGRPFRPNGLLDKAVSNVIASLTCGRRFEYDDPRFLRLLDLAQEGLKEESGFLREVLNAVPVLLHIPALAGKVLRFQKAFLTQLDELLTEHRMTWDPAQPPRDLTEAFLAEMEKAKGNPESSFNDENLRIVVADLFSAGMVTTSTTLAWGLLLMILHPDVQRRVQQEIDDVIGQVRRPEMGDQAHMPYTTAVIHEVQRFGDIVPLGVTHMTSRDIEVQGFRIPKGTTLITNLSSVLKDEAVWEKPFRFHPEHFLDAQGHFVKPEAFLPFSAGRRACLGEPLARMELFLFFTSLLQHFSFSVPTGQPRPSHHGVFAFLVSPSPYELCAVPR
Sequence of Cytochrome P450 2C9 (Homo sapiens) (P11712 whole entry, looked up): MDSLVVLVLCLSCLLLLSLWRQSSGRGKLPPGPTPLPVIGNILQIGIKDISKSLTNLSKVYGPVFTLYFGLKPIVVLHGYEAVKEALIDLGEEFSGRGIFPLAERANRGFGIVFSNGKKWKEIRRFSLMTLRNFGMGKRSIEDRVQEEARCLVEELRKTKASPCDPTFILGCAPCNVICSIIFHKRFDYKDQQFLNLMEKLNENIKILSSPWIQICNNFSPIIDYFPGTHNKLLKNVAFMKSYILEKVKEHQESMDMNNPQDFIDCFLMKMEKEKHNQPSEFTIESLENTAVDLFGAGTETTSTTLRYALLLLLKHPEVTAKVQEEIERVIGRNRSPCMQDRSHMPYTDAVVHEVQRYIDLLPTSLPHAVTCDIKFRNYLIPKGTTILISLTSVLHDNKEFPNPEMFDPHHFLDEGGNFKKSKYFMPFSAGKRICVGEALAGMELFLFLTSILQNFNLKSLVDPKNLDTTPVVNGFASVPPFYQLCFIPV

On to `Cc1ccc(N)cc1O`, for which the outcome in assay [1] was inactive. Also, in assay [2], the Potency was 2.45 µM (active).
As to `CS(=O)(=O)NCC1CCC(Nc2nc3c(s2)CCSc2ccccc2-3)CC1` (configuration not stated), the Potency in assay [2] was 10.7 µM (active).
As for `C[C@H](C(=O)NC1CCCC1)N(C(=O)Cn1nnc(-c2ccc3c(c2)OCO3)n1)C1CCCCC1`, the Potency in assay [2] is 19 µM (active); in assay [3], 2.68 µM (active).
Regarding `CC(C)=CCCC1(C)C=Cc2c(c(C)cc3c2[nH]c2ccccc23)O1` (configuration not stated), the result in assay [4] was inactive.
Take `COc1cc(Nc2nc3ccccc3nc2NS(=O)(=O)c2ccc(NC(=O)c3ccc(OC)c(C)c3)cc2)cc(OC)c1`: the Potency result in assay [2] was “inactive”.
Regarding `O=C(O)c1c(O)c(-c2ccccc2)nc2ccccc12`, the Potency entry in assay [5], in assay [2], in assay [6] and in assay [7] was “inactive” each time.
On to `CC(=O)NC[C@H]1CN(c2ccc(N3CCN(C(=O)CO)CC3)c(F)c2)C(=O)O1`, for which the Potency result in assay [2] and in assay [3] was “inactive” each time.
For the compound `CC(C)(C)NS(=O)(=O)c1cncc(-c2cc(F)c3nc(N)nn3c2)c1`, the Potency entry in assay [2] and in assay [3] was “inactive” each time.
Take `COc1ccc(-c2nc(-c3ccc(-c4cccc(Cl)c4)o3)[nH]c2-c2ccc(OC)cc2)cc1`: the Potency result in assay [2] was “inactive”.
For the compound `C[C@H]1Oc2cc(cnc2N)-c2c(nn(C)c2C#N)CN(C)C(=O)c2ccc(F)cc21`, in assay [2], the Potency entry is “inactive”. In addition, the Potency in assay [3] is 6.01 µM (active).
For `Cc1noc(-c2ccc(-c3ccc(CC(=O)O)cc3)cc2)c1NC(=O)O[C@H](C)c1ccccc1`, the Potency result in assay [2] is “inactive”. For the same compound, in assay [3], the Potency was 13.5 µM (active).
With `O=S(=O)(NC1CCC(c2cc(F)ccc2F)(S(=O)(=O)c2ccc(Cl)cc2)CC1)C(F)(F)F` (configuration not stated), the Potency in assay [2] is 19 µM (active); in assay [3], 0.425 µM (active).
For the compound `Nc1ccccc1N`, the Potency in assay [5] was 35.5 µM (active); in assay [2], 14.6 µM (active); in assay [3], 35.6 µM (active).
For the compound `Cc1ccc(S(=O)(=O)Nc2ccccc2N2CCCCC2)s1`, the Potency result in assay [2] is “inactive”.
Consider `CON(C)C(=O)[C@H](O)[C@H](Cc1ccccc1)NC(=O)c1cc2cc(Cl)ccc2[nH]1`, for which the figures for the Potency in assay [2] and in assay [3] were 21.3 µM (active) and 10.7 µM (active), respectively.
With `CCOCCOC(=O)/C=C/c1ccc(OC)cc1`, the Potency result in assay [5] and in assay [2] was “inactive” in each case.
As for `Oc1ccc2nc(CN3CCC(Cc4ccccc4F)CC3)[nH]c2c1`, the Potency in assay [2] was 0.0379 µM (active).
Consider `C=CC(=O)Nc1cc(Nc2nccc(-c3c[nH]c4ccccc34)n2)c(OC)cc1N(C)CCN(C)C`, for which the Potency entry in assay [2] was “inactive”. For the same compound, the Potency in assay [3] is 8.49 µM (active).
The like results for `COc1ccc(CC2NCCc3c2[nH]c2ccc(C)cc32)cc1OC` (configuration not stated) were, in that order, 0.239 µM (active) and 10.7 µM (active).
`Cn1nc(C(C)(C)C)cc1C(=O)NC(Cc1cccc(Cl)c1)C(=O)NCC#N` (configuration not stated): the Potency in assay [2] is 15.1 µM (active).
For `COc1cc2ncnc(Nc3ccc(O)cc3)c2cc1OC`, the Potency entry in assay [2] and in assay [3] was “inactive” in each case.
As to `O=C(O)c1ccccc1NCCc1ccccc1`, the outcome in assay [4] was inactive. Moreover, the Potency result in assay [5], in assay [6] and in assay [7] was “inactive” throughout. Further, the Potency in assay [2] was 11 µM (active).
Consider `Cc1c(C(=O)Nc2ccc(N3CC(C)OC(C)C3)nc2)cccc1-c1ccc(OC(F)(F)F)cc1` (configuration not stated), for which the Potency entry in assay [2] and in assay [3] was “inactive” each time.
Consider `CCN(CC)Cc1ccc(C(=O)N(CCc2ccccc2OC)[C@@H]2CCNC2)cc1`, for which the Potency in assay [2] is 13.5 µM (active). Besides, the Potency entry in assay [3] is “inactive”.
On the same counts, the results for `COc1ccc(-n2[nH]c(=O)c3[nH]c4cc(Cl)ccc4c(=O)c3c2=O)c(C)c1` are “inactive” and “inactive”.
In the case of `CC[C@@](C)(Nc1ccnc(-c2c[nH]c3ncccc23)n1)C(=O)NCC(F)(F)F`, the Potency in assay [2] is 16.9 µM (active); in assay [3], 21.3 µM (active).
With `CC(C)(C)CCN1C[C@@H]2C(CNC(=O)c3cc(Cl)cc(Cl)c3)[C@@H]2C1` (some centres not stated), the Potency in assay [2] is 3.79 µM (active).
Same read-out and setting: the value for `COC(=O)[C@@]1(c2ccc(C)cc2)C[C@H]1CN1CCC(O)(c2ccccc2)CC1` was 2.68 µM (active).
For `CC(=O)O[C@H]1C(=O)[C@@]2(C)[C@H]([C@H](OC(=O)c3ccccc3)[C@]3(O)C[C@H](OC(=O)[C@H](O)[C@@H](NC(=O)c4ccccc4)c4ccccc4)C(C)=C1C3(C)C)[C@]1(OC(C)=O)CO[C@@H]1C[C@@H]2O`, the result in assay [4] was inactive. Also, the Potency in assay [6] is 0.0069 µM (active).
Take `CCNCc1nc2c(N)nc3ccccc3c2n1CC(C)(C)O`: the Potency in assay [2] was 5.35 µM (active).
For `Cc1ccc(-c2c(C(=O)CF)n(CCCO)c3ncnc(N)c23)cc1`, the Potency result in assay [2] was “inactive”. Further, in assay [3], the Potency is 21.3 µM (active).
On to `CCC(C(=O)O)c1ccc(N2Cc3ccccc3C2=O)cc1` (configuration not stated), for which the outcome in assay [4] was inactive. The Potency result in assay [5], in assay [3], in assay [6] and in assay [7] was “inactive” throughout.
As to `O=C1CCC(c2ccccc2)(C2CCN(Cc3ccc(I)cc3)CC2)C(=O)N1` (configuration not stated), the Potency in assay [2] is 13.5 µM (active). Also, the Potency entry in assay [3] was “inactive”.
As for `Cc1cccc(-c2[nH]c(Cc3cccc(C(N)=O)c3)nc2-c2ccc3nccnc3c2)n1`, the Potency in assay [2] is 13.5 µM (active).
Take `O=C(CCc1ccccc1)N1CCC(O)(Cn2cnc3cc(Cl)ccc3c2=O)CC1`: in assay [2], the Potency is 4.25 µM (active).

The values above are taken from PubChem BioAssay (NCATS).
